This assay concerns the target Cruzipain (Trypanosoma cruzi) (UniProt P25779). The experiment in a line: Confirmation qHTS Assay for Inhibitors of Cruzain.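 For activity change, negative = inhibition: plate controls were uninhibited enzyme control for no effect and buffer wells lacking enzyme for full effect.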 Note: nearly all actives have a fitted effect of over 40% in size. Conditions: purified cruzain, Z-FR-AMC fluorescence, 0.01% Triton. A digest of the protocol: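 Purified cruzain, 1.5 nM, pre-incubated 15 min at room temperature with compound in 100 mM sodium acetate pH 5.5, 5 mM DTT, 0.01% Triton X-100. Then 2 uM Z-FR-AMC added; AMC fluorescence (ex 360/em 450 nm) increase over 60 s gave reaction progress.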
For orientation: In qHTS, concentration-response curves come from the screen itself.

Data on 38 molecules can be found in PubChem BioAssay AID2158 (National Center for Advancing Translational Sciences (NCATS), 2009).

SMILES strings stand for the structures. Where “and” joins values, the source holds several entries; their conditions need not be identical. Equal entries are not always repeated. Results filed as inconclusive are left out. Values without a mark were called inactive. Calls of active or inactive are those of the source. Calls come from the whole dose curve; as a rule, active = well fitted inhibition curve with a large enough effect; inconclusive = small, poorly fitted or top-dose-only effect; inactive = no such curve, though single readings can be large or run the other way.
Potency is the fitted concentration of half-maximal effect.

Chain of Cruzipain (Trypanosoma cruzi) (P25779 123-467 limits assumed): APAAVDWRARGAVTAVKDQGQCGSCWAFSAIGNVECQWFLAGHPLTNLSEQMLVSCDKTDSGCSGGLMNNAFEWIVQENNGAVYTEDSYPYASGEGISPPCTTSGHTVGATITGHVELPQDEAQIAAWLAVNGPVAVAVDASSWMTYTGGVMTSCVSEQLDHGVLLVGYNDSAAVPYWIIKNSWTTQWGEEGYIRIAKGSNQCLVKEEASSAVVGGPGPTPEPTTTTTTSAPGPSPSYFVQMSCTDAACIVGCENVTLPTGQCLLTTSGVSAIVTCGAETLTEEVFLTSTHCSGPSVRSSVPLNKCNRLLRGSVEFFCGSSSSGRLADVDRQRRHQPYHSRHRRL

As to `CC1(C)Cc2c(C#N)c(N3CCN(C(=O)c4ccccc4)CC3)nc(-c3ccco3)c2CS1`, the Potency was 15.8 µM (active).
Same read-out and setting: as for `O=C(NCCc1nc2ccccc2n1CCCOc1cccc2ccccc12)C1CCCCC1`, the figure is 2.24 µM (active).
Still for that read-out and setting: as for `CCn1cnc2c(Nc3cc(F)cc(F)c3)nc(C#N)nc21`, the figure is 0.01 µM (active); as for `O=C(CNC(=O)C1CCCCCC1)OC(C(=O)Nc1cc(C(F)(F)F)ccc1Cl)c1ccccc1` (stereo not drawn), 7.08 µM (active).
Take `N#Cc1nc(N)nc(N2CCCCC2)n1`: the Potency was 7.94 µM (active).
With `CCOc1ccc(-c2csc(NC(=O)c3ccc(S(=O)(=O)N4CCc5ccccc5C4)cc3)n2)cc1`, the activity change, negative = inhibition is -11%.
Consider `CC(=O)c1nnn(-c2nc(C#N)nc(N3CCOCC3)n2)c1C`, for which the activity change, negative = inhibition is 4.76%.
Still for that read-out and setting: the figure for `O=C(CCN1C(=O)/C(=C/C=C/c2ccccc2)SC1=S)Nc1nccs1` is 1.52%.
Consider `COc1ccc(C(=O)C(C)OC(=O)CNC(=O)C2CCCCC2)cc1` (stereo not drawn), for which the Potency was 1.41 µM (active).
For the molecule `Cc1ccccc1-n1c(C)cc(/C=C2/C(=N)N3C(c4ccccc4)=CSC3=NC2=O)c1C`, the activity change, negative = inhibition is -3.9%.
With `N#Cc1nc(Nc2ccccc2)nc(NC2CCCCC2)n1`, the Potency is 1.41 µM (active).
For `O=C(Cc1nnc(-c2nc3ccccc3[nH]2)o1)Nc1cc(C(F)(F)F)ccc1Cl`, the activity change, negative = inhibition was -0.284%.
As for `Cc1nc2cc(-c3ccccc3)nn2c(C)c1CCC(=O)N1CCN(c2ccccc2)CC1`, the activity change, negative = inhibition is -13%.
In the case of `Clc1ccccc1-c1nn2c(-c3cc(-c4ccccc4)n[nH]3)nnc2s1`, the activity change, negative = inhibition was -2.56%.
As to `Cc1ccccc1C(=O)NCC(=O)OC(C(=O)Nc1cc(C(F)(F)F)ccc1Cl)c1ccccc1` (stereo not drawn), the Potency is 12.6 µM (active).
On the same count and under the same terms, the figure for `NC(=S)N/N=C/c1ccc(-c2cc(Cl)ccc2Cl)o1` is 2 µM (active).
For `O=C(c1ccco1)N1CCN(c2ncnc3c2[nH]c2ccc(Cl)cc23)CC1`, the activity change, negative = inhibition is -37.6%.
As for `Cc1ccc(S(=O)(=O)NC(N)=NCCC[C@@H](N)C(=O)Nc2cc(C(F)(F)F)ccc2Cl)cc1`, the activity change, negative = inhibition was -17.2%.
Consider `COc1ccc(OCCCn2c(CCNC(=O)C3CCCCC3)nc3ccccc32)cc1`, for which the Potency was 1.41 µM (active).
For the molecule `CC(C)(C)OC(=O)NCc1nnc(C(C(=O)OCc2ccccc2)c2ccccc2)s1` (stereo not drawn), the activity change, negative = inhibition is -11.8%.
Turning to `O=C(Nc1ccc(O)c(-c2nc3ccccc3o2)c1)C1(c2ccc([N+](=O)[O-])cc2)CCCC1`, the activity change, negative = inhibition is -1.92%.
As for `COc1ccc(C(=O)COC(=O)CNC(=O)C2CCCCC2)c(OC)c1`, the Potency was 14.1 µM (active).
Take `C=Cn1ccnc1P(=S)(c1ccc2c(c1)c1ccccc1n2CC)c1nccn1C=C`: the activity change, negative = inhibition is -8.46%.
On to `CC1=CC(=NOC(=O)/C=C/c2ccccc2)C=C(C)C1=O`, for which the Potency is 3.98 µM (active).
Turning to `COc1ccc(NC(=O)C(OC(=O)CNC(=O)c2ccccc2)c2ccccc2)cc1F` (stereo not drawn), the Potency is 11.2 µM (active).
Same read-out and setting: as for `COc1ccc(-c2cnnn2-c2ccc(NC(=O)/C=C/c3ccc(OC)c(OC)c3)cc2)cc1`, the figure is 15.8 µM (active).
For `Cc1cc(NC(=O)Cc2cccs2)no1`, the activity change, negative = inhibition is -19.2%.
The same measure, in the same setting: as for `Cc1ccc(C)c(CN2C(=O)c3ccccc3Sc3ccc(C(=O)NCc4ccc5c(c4)OCO5)cc32)c1`, the figure is -8.53%.
In the case of `Cc1cc(C)cc(OCCn2c(CCNC(=O)C3CCCCC3)nc3ccccc32)c1`, the Potency was 631 nM (active) and 2.24 µM (active).
Consider `COc1ccccc1CCNC(=O)CNC(=O)Cc1cccc2ccccc12`, for which the activity change, negative = inhibition was 5.36%.
As for `CNc1oc(Cc2ccccc2)nc1S(=O)(=O)c1ccccc1`, the Potency was 7.08 µM (active).
Consider `CCOC(=O)[C@H](CCc1ccccc1)N[C@@H](C)C(=O)N1[C@H](C(=O)O)C[C@H]2CCCC[C@@H]21`, for which the activity change, negative = inhibition is 0.349%.
For `O=C(CNC(=O)C1CCCCC1)OCC(=O)c1ccccc1`, the Potency was 6.31 µM (active).
For the molecule `O=C(Nc1ccccc1)c1ccc(-n2nncc2-c2ccccc2)cc1`, the activity change, negative = inhibition was -11.6%.
Take `O=C(Nc1ccc(-n2nncc2-c2ccccc2)cc1)c1ccccc1`: the activity change, negative = inhibition is -9.78%.
`CCOC(=O)C(C(=O)OCC)N(C#N)c1nc(OC)nc(N(C)C)n1`: the Potency is 15.8 µM (active).
Still for that read-out and setting: as for `Cc1ccc(C(=O)Oc2oc(-c3ccco3)nc2C=Nc2ccc(Cl)cc2)cc1`, the figure is 11.2 µM (active); as for `CC(C)(C)c1ccc(OCCn2c(CCNC(=O)C3CCCCC3)nc3ccccc32)cc1`, 6.31 µM (active).
